Source: PubChem BioAssay (several laboratories)
In the library only some 2.2% were active in any assay of this set; here they are far more common.
NOD2 RIPK2 PPI – inhibitors of human NOD2-RIPK2 interaction; AID 624267; CHO BLA complementation NOD2-RIPK2, CCF4 ratio; 360,000 compounds, 0.38% hits; inhibition, % at 4.98 µM; O43353; in the data active means inhibition above about 21%
TLR4 MyD88 comp – TLR4-MyD88 interaction inhibition in cells | HeLa CL3-4 TLR4/MyD88 BLA complementation, FRET ratio | 200,000 compounds, 0.18% hits | O00206+Q99836 | inhibition, % at 8.4 µM; in the data active means inhibition above about 25%
ANO1 block – mouse TMEM16A channel inhibition, primary screen; Q8BHY3; HEK293 TMEM16A/YFP iodide influx fluorescence, ionomycin; normalized B-score (activity score, 25-100; higher = stronger inhibition) at 10 µM; 310,000 compounds, 1.2% hits;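 active means ratio plate-corrected score three or more library SD toward inhibition, starting fluorescence score within five deviations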;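 further: score derived from kinetic fluorescence span divided by baseline fluorescence per well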
TMEM16A act – activates or potentiates the mouse TMEM16A chloride channel. Q8BHY3. HEK293 TMEM16A/YFP-H148Q/I152L, iodide quench fluorescence; active compounds read low. 340,000 compounds, 0.3% hits. B-score at 10 µM. AID 623877;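 active means fluorescence-ratio B-score plate-corrected deviation score at least 3 library SD below zero, with starting fluorescence score within 5 deviations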;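 further: channel opened by trigger with iodide after compound preincubation; score built on the fluorescence ratio of max minus min over baseline; more negative score means more quench and so TMEM16A activation or potentiation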
TLR9-MyD88 block – blocks human TLR9 binding to MyD88; Q9NR96+Q99836; CHO BLA complementation TLR9-MyD88, CCF4 FRET ratio; inhibition, % at 4.98 µM; 340,000 compounds, 0.21% hits;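 active means inhibition above the mean over all tested compounds plus 3 SD, cut at about 21% in these data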
GRK2 inh – blocks RNA aptamer binding to human GRK2 | bead flow cytometry, FAM-aptamer displacement from GRK2 | P25098 | AID 488847 | inhibition of aptamer binding, % at 10 µM | 330,000 compounds, 0.59% hits;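 active means inhibition of aptamer binding above 40%, roughly 3 SD of noise, on plates passing a quality check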;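 further: median bead fluorescence of bound FAM aptamer so fluorescent compounds give negative values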
Target sequence (P25098 whole entry, looked up): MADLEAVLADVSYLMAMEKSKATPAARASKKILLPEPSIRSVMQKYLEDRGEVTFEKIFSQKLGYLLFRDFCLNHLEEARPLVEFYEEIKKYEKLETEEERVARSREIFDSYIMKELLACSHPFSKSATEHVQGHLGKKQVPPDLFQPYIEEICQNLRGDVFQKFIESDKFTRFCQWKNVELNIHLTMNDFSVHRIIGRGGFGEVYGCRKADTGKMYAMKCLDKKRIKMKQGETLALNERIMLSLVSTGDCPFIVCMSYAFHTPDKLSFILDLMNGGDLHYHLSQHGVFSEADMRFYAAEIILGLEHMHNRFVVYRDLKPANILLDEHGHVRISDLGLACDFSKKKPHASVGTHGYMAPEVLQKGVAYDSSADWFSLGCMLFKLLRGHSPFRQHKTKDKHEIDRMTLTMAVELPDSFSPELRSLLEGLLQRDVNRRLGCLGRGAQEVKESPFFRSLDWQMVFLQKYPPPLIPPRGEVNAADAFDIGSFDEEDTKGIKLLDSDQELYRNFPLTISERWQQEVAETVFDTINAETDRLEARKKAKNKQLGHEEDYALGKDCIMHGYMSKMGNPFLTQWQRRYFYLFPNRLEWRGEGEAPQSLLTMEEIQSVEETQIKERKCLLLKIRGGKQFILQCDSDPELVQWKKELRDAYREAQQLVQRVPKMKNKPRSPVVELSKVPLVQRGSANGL
Of the large screens only hits and unclear results are named; the others gave an inactive call.

CC(=O)O[C@]1(C(C)=O)CC[C@H]2[C@@H]3C=CC4=CC(=O)C=C[C@]4(C)[C@H]3CC[C@@]21C	none (no result: TLR4 MyD88 comp)
COc1ccc(CCNC(=O)c2ccc(S(=O)(=O)N3CCCCC3)cc2)cc1	none (no result: TLR4 MyD88 comp, ANO1 block)
COC(=O)C1=C(C(=O)OC)[C@]2([C@H]3CC=CCN[C@@H](Cc4ccccc4)C(=O)N3Cc3ccccc3)C=C[C@H]1O2	TMEM16A act -10.4 (no result: TLR4 MyD88 comp, ANO1 block, GRK2 inh)
O=C(Nc1ccc2oc(-c3ccccc3)nc2c1)c1ccc2c(c1)OCCO2	ANO1 block 25
CC(C)Cn1c(N)c(C(=O)COC(=O)CCNS(=O)(=O)c2ccccc2)c(=O)n(C)c1=O	ANO1 block 25 (no result: TLR4 MyD88 comp)
N#C/C(=C\c1ccc(-c2ccccc2[N+](=O)[O-])o1)C(=O)Nc1nc(-c2cccs2)cs1	GRK2 inh 56.0
COc1cccc(-c2nc3c(c(=O)[nH]c(=O)n3Cc3ccccc3)n2CCO)c1OC(F)F	none (no result: TLR4 MyD88 comp)
O=C(O)C(Cc1ccccc1)N1C(=O)/C(=C/C=C/c2ccco2)SC1=S (stereo unspecified)	none (no result: TLR4 MyD88 comp, ANO1 block, GRK2 inh)
O=C(COc1ccc(Br)cc1)Nc1ccc(CN2CCOCC2)cc1	none (no result: TLR4 MyD88 comp)
CC(C1CC1)N(Cc1ccccc1)C(=S)Nc1cccc(C(F)(F)F)c1 (stereo unspecified)	ANO1 block 100
COc1ccc(C(NC(=O)C2CCN(CCOc3ccccc3)CC2)c2ccccn2)cc1 (stereo unspecified)	none (no result: TLR4 MyD88 comp, ANO1 block, TMEM16A act, TLR9-MyD88 block, GRK2 inh)
CCCCC(=O)OCC(=O)N1N=C(c2c[nH]c3ccccc23)C(O)C1c1ccc(OC)cc1 (stereo unspecified)	ANO1 block 25 (no result: TLR4 MyD88 comp)
O=C(CCS(=O)(=O)c1ccccc1)Nc1nc(-c2cccs2)cs1	TMEM16A act -7.9
CC(C)CC(C(=O)O)N1C(=O)C2C3C=CC(C2C1=O)C1C(=O)N(C(CC(C)C)C(=O)O)C(=O)C31 (stereo unspecified)	none (no result: TLR4 MyD88 comp)
O=C(NCC1CCCO1)C1CCN(C2CCN(C(=O)CC3CCCC3)CC2)CC1 (stereo unspecified)	TMEM16A act -6.6
Cc1ccc(S(=O)(=O)N2CCC(=O)N(C(COCc3ccc(Cl)cc3Cl)Cc3ccccc3)CC2)cc1 (stereo unspecified)	TMEM16A act -28.6
O=C(O)CC(C(=O)O)N1C(=O)/C(=C/C=C/c2ccco2)SC1=S (stereo unspecified)	GRK2 inh 100.0 (no result: TLR4 MyD88 comp)
CCOc1cccc(-c2c(C(=O)N/N=C/c3ccoc3)nnn2-c2nonc2N)c1	none (no result: TLR4 MyD88 comp)
Cc1nnc(SCC(=O)Nc2cc(Cl)ccc2Cl)n1CC1CCCO1 (stereo unspecified)	none (no result: TLR4 MyD88 comp)
Cc1ccc(F)c(S(=O)(=O)NC(=O)C2(C)CCN2C(=O)c2ccc(C3CCCCC3)cc2)c1 (stereo unspecified)	none (no result: TLR4 MyD88 comp, ANO1 block, TMEM16A act, TLR9-MyD88 block, GRK2 inh)
N#C/C(=N\Nc1ccc(Cl)c(Cl)c1)C(=O)C1CC1	none (no result: TLR4 MyD88 comp, TLR9-MyD88 block)
Cc1cc(C)nc(N/C(=N\S(=O)(=O)Cc2ccccc2)Nc2ccccc2Br)n1	none
CCN(CC(=O)Nc1c(F)cccc1F)C(=O)/C=C/c1ccc(S(=O)(=O)N2CCCCCC2)cc1	ANO1 block 25 (no result: TLR4 MyD88 comp)
O=C(COC(=O)c1ccc[n+]([O-])c1)Nc1ccc(Cl)cc1[N+](=O)[O-]	none (no result: TLR4 MyD88 comp, ANO1 block)
CC(=O)Nc1ccc(S(=O)(=O)NCCC(=O)OCc2ccc([N+](=O)[O-])cc2)cc1	none (no result: TLR4 MyD88 comp)
COc1ccc(S(=O)(=O)N2CCCCCC2)cc1C(=O)OCC(=O)NC(N)=O	none
COCCn1c(-c2ccccc2)csc1=Nc1cccnc1	ANO1 block 25 (no result: TLR9-MyD88 block)
Cc1ccc(-c2nc(CCNC(=O)c3ccco3)cs2)cc1	ANO1 block 25 (no result: TLR4 MyD88 comp)
Nc1ccc2sc(N)nc2c1	none (no result: TLR4 MyD88 comp, ANO1 block)
Cc1cccc(/C=C/C(=O)c2cc(Br)ccc(=O)c2O)c1	ANO1 block 25
Cn1c(=O)c2c(ncn2CC(=O)Nc2nc(-c3ccccc3Cl)cs2)n(C)c1=O	TMEM16A act -10
CCOC(=O)C1=C(c2ccccc2)N=c2s/c(=C\c3cc(OC)c(OC)c(OC)c3)c(=O)n2C1c1cccs1 (stereo unspecified)	TLR9-MyD88 block 21.8
CCCCn1nnnc1C1(C)CCC(=O)N1Cc1ccc(C)cc1 (stereo unspecified)	none (no result: TLR4 MyD88 comp, ANO1 block, TMEM16A act, TLR9-MyD88 block, GRK2 inh)
Cc1cc(NC(=O)CSc2nnc(-c3ccncc3)n2C)n(-c2ccccc2)n1	TMEM16A act -4.91 (no result: TLR4 MyD88 comp)
COC(=O)C1=C(O)/C(=C\c2ccc(CNS(=O)(=O)c3ccccc3)o2)N=C1C	GRK2 inh 72.0
Cc1cc(NC(=O)CSc2nnc(-c3ccncc3)n2Cc2ccccc2)n(-c2ccccc2)n1	none (no result: TLR4 MyD88 comp)
CCn1c(SCC(=O)N2CCN(c3ccc(F)cc3)CC2)nnc1-c1ccncc1	none (no result: ANO1 block, GRK2 inh)
COc1cccc(C(NC(C)=O)c2nc(-c3ccc(OC)nc3)cs2)c1 (stereo unspecified)	none (no result: TLR4 MyD88 comp, ANO1 block, TMEM16A act, TLR9-MyD88 block, GRK2 inh)
CC1(C(=O)Nc2ccc(F)cc2F)CCN1C(=O)CCC1CCCC1 (stereo unspecified)	none (no result: TLR4 MyD88 comp, ANO1 block, TMEM16A act, TLR9-MyD88 block, GRK2 inh)
O=C(Cn1cnc([N+](=O)[O-])c1)Nc1ccc(F)c(Cl)c1	none (no result: TLR4 MyD88 comp, ANO1 block, GRK2 inh)
O=C(O)c1c2c(nc3ccccc13)/C(=C/c1ccc(OC(F)F)cc1)CCC2	none (no result: TLR4 MyD88 comp)
CCOC(=O)C1(CCOc2ccccc2)CCN(CC(O)CO)CC1 (stereo unspecified)	none (no result: TLR4 MyD88 comp)
Cc1ccc(C(=O)NCCN(C)C)c(C)c1	none
CC(C)(O)C#Cc1ccc(N2C(c3ccsc3)=Cc3ccc(F)cc3C2c2c[nH]c3ccccc23)cc1 (stereo unspecified)	none (no result: TLR4 MyD88 comp, ANO1 block, TMEM16A act, TLR9-MyD88 block, GRK2 inh)
Cc1ccc(NC(=S)N(CCN2CCCCC2)Cc2ccco2)cc1Cl	TMEM16A act -5.13
CC1(C)C(=O)OC(C(=O)c2ccc(Cl)cc2)C(C)(C)C1=O (stereo unspecified)	GRK2 inh 100
COc1cc(C2c3cc4c(cc3OC(C)(N3CCCC3)C2C)OCO4)cc(OC)c1OC (stereo unspecified)	none (no result: TLR4 MyD88 comp, ANO1 block, GRK2 inh)
Cc1onc(-c2ccccc2)c1C(=O)NNC(=S)NC(=O)c1ccc(Cl)cc1Cl	ANO1 block 100
O=C1C(=O)N(CCc2c[nH]c3ccccc23)C(c2cccnc2)/C1=C(/O)c1ccccc1 (stereo unspecified)	none (no result: NOD2 RIPK2 PPI, TMEM16A act, TLR9-MyD88 block)
O=C(NC(NC(=S)Nc1ccc(Cl)cc1Cl)C(Cl)(Cl)Cl)c1cccc([N+](=O)[O-])c1 (stereo unspecified)	ANO1 block 100
C[C@H](NC(=O)c1nc[nH]c1C(=O)NCC(=O)OCc1ccccc1)C(=O)OC(C)(C)C	none (no result: TLR4 MyD88 comp)
COc1ccc(OCC(=O)NC2CCSc3ccccc32)cc1 (stereo unspecified)	none (no result: TLR4 MyD88 comp, ANO1 block)
C#CCN1C=C(C(=O)OCC)C(C)N(Cc2ccccc2I)S1(=O)=O (stereo unspecified)	TMEM16A act -4.98 (no result: TLR4 MyD88 comp, ANO1 block)
